Here are results for 15 compounds from PubChem BioAssay.

A short description of experiment [1]: binders of probe aFSTL3 on microarray, primary screen, stem cell growth factor project, biochemical, small-molecule microarray, fluorescence 635/667 (AID 1064).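 Further: measures binding of the biotinylated anti-FSTL3 antibody to printed compounds.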 The conditions noted are these: higher = more signal.
Experiment [2] in a line: binders from COS7 lysate, DM2A8 probe, primary screen, torsin A project, cell lysate, small-molecule microarray, fluorescence 635/667 (AID 1065). The conditions noted are these: higher = more signal, COS7 lysate expressing mutant human TOR1A.
Experiment [3] can be described thus: binders of probe aFGF2 on microarray, primary screen, stem cell growth factor project, biochemical, small-molecule microarray, fluorescence 635/667 (AID 1067).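 Further: measures binding of biotinylated aFGF2 protein to printed compounds on slides; z-score merges feature fluorescence and signal-to-noise across triplicate slides.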 The conditions noted are these: higher = more signal.
The nature of experiment [4]: binders of probe aFGF10 on microarray, primary screen, stem cell growth factor project, biochemical, small-molecule microarray, fluorescence 635/667 (AID 1071).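 Further: score merges 667 nm spot intensity and signal to noise from triplicate slides.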 The conditions noted are these: higher = more signal.
Experiment [5] deals with Neurogenic locus notch homolog protein 2 (Homo sapiens) (UniProt Q04721). Briefly: Notch2 binders on small-molecule microarrays, primary screen, biochemical, small-molecule microarray, 635 nm fluorescence, stem cell growth factors (AID 1073). The conditions noted are these: Notch2 binding, higher = more signal.
Neurogenic locus notch homolog protein 2 (Homo sapiens), sequence (Q04721 whole entry, looked up, canonical isoform): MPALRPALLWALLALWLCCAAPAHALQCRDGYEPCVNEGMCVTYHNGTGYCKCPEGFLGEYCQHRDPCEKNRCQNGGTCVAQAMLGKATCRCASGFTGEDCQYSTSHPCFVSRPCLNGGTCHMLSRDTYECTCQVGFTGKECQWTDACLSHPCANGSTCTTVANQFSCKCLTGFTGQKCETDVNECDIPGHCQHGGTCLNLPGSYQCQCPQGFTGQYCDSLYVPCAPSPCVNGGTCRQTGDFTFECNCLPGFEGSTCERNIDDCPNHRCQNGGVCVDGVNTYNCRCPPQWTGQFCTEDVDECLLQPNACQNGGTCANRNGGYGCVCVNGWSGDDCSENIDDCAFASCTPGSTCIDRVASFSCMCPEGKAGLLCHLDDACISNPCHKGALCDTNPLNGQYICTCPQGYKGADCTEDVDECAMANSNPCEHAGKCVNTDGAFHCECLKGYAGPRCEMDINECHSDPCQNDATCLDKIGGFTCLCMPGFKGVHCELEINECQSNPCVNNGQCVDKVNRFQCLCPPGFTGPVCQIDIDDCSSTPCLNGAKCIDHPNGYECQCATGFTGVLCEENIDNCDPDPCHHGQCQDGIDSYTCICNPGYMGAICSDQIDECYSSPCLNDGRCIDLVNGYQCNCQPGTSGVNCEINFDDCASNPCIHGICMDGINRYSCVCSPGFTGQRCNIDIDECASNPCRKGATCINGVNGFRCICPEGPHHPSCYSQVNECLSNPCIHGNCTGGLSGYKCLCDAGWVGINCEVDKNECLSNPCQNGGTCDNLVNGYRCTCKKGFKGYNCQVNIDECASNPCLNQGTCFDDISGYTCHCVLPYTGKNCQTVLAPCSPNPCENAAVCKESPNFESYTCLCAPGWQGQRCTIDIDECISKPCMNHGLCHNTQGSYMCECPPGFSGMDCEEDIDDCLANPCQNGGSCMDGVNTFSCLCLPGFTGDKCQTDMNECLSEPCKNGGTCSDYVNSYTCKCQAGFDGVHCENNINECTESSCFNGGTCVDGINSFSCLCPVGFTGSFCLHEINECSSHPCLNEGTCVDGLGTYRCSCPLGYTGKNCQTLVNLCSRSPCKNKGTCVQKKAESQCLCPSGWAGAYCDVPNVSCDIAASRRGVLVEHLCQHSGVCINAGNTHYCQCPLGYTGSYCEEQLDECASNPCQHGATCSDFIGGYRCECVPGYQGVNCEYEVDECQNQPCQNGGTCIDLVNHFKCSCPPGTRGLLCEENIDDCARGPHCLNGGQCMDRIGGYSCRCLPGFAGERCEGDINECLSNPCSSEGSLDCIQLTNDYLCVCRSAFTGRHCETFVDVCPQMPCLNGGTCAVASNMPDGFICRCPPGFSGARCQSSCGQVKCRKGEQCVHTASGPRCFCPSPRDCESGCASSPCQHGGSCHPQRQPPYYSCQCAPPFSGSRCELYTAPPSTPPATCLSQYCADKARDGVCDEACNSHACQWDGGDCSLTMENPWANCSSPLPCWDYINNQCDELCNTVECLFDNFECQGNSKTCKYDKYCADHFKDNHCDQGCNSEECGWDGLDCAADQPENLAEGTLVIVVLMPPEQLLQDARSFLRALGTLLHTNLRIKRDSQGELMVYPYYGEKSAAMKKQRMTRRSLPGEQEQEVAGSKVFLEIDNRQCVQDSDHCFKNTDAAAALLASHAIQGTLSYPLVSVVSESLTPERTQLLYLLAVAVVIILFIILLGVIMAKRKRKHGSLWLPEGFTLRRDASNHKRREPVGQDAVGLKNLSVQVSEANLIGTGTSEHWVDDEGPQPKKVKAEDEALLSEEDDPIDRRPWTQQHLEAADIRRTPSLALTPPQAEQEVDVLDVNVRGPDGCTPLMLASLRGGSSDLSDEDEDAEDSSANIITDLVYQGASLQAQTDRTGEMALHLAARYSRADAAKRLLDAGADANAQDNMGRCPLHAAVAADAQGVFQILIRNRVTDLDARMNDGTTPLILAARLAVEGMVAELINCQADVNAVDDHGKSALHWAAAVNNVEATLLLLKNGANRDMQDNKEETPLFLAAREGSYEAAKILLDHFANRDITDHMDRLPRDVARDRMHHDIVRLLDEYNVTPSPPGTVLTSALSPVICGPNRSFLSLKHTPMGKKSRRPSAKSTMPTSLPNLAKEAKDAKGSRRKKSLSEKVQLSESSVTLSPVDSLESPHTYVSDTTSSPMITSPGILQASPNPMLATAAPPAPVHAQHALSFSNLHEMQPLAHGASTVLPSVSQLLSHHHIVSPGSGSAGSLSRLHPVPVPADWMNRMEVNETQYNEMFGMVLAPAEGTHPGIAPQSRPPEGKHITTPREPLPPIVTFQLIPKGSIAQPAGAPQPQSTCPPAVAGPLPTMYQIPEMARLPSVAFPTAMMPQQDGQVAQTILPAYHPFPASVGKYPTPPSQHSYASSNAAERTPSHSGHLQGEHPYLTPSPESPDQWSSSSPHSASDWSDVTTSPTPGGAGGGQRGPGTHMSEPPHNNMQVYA
Experiment [6] deals with Pro-neuregulin-1, membrane-bound isoform (Homo sapiens) (UniProt Q02297). Briefly: NRG1 binders on small-molecule microarrays, primary screen, psychiatric disease protein project, biochemical, small-molecule microarray, fluorescence 635/667 (AID 1075).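 Further: score combines 667 nm spot fluorescence with signal to noise.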 The conditions noted are these: NRG1 binding, 635 nm fluorescence, higher = more signal.
Pro-neuregulin-1, membrane-bound isoform (Homo sapiens), sequence (Q02297 whole entry, looked up, the tested form may be a part, canonical isoform): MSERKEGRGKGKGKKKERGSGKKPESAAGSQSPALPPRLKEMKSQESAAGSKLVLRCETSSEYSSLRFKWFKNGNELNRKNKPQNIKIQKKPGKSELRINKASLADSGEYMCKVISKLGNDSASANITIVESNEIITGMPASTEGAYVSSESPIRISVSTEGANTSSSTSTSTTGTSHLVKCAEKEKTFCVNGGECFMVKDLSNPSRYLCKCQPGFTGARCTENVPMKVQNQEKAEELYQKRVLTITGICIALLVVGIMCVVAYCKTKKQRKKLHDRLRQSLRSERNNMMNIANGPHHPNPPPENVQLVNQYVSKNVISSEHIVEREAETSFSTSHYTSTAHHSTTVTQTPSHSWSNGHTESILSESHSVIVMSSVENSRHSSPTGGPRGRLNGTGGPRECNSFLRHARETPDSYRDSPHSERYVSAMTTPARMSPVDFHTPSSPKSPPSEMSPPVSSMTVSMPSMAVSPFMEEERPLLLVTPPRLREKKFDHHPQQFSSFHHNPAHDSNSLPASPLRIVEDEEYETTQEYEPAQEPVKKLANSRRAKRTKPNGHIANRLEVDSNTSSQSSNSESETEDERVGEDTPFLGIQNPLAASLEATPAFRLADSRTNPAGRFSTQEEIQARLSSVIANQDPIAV
Experiment [7] concerns Neuregulin-1 EGF-like domain. Kind of experiment: binders of neuregulin-1 EGF-like domain, primary screen, biochemical, small-molecule microarray, 635 nm fluorescence (AID 1081).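 Further: binding of the protein to compounds printed on small-molecule microarray slides.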 The conditions noted are these: small-molecule microarray binding, higher = more signal.
Experiment [8] in a line: FRG1 promoter luciferase signal modulators, primary screen, FRG1 inhibition for FSHD, cell-based, C2C12 myotubes, firefly/Renilla luciferase, luminescence (AID 1084). The conditions noted are these: higher = more signal, called active from +8 up or from −8 down.
Experiment [9] in a line: binders of probe aFST on microarray, primary screen, stem cell growth factor project, biochemical, small-molecule microarray, fluorescence 635/667 (AID 1086).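 Further: score merges 667 nm fluorescence with signal-to-noise of each printed compound spot.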 The conditions noted are these: higher = more signal.
Experiment [10] in a line: binders of probe aHhip on microarray, primary screen, stem cell growth factor project, biochemical, small-molecule microarray, fluorescence 635/667 (AID 1087).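 Further: score merges spot fluorescence at 667nm with spot signal to noise ratio.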 The conditions noted are these: higher = more signal.

The source made the active and inactive calls.

Turning to `O=C1O[C@H](c2ccccc2)[C@H](c2ccccc2)N2[C@H]1[C@@H](C(=O)N1CCN(c3ncccn3)CC1)[C@]1(C(=O)Nc3ccc(C#CC4=CCCCC4)cc31)[C@H]2c1ccccc1OCCO`, the composite z-score in experiment [1] is -0.218; in [2], 0.337; in experiment [3], 0.009; in experiment [4], 0.548; in [5] it was 1.25; in experiment [6], 0.694. Further, the composite z-score was 1.26 in experiment [7], 0.239 in experiment [9] and 0.0139 in experiment [10]. Also, in experiment [8], the z-score was -0.342 (inactive).

In the case of `COCCCNC(=O)[C@@H]1c2ccccc2C(=O)N(Cc2ccccc2)[C@H]1c1ccc(CO)cc1`, the composite z-score in experiment [1] is 0.0981; in experiment [2], 0.361; in [3] it was -0.0952; in experiment [4] it was 0.12; in experiment [5], 0.712; in experiment [6] it was 0.943. The composite z-score was 0.565 in [7], 0.418 in experiment [9] and 0.253 in experiment [10]. For the same compound, the z-score in [8] was -0.179 (inactive).

For the compound `CC(=O)n1cc(C(O)C2C=CC3C(=O)NC(=O)C3N2Nc2ccccn2)c2ccccc21` (stereo not given), the composite z-score is 0.125 in [1]; 0.0908 in experiment [2]; -0.0583 in experiment [3]; 0.122 in [4]; 0.887 in experiment [5]; 0.298 in experiment [6]. In addition, the composite z-score in experiment [7] was 1.27; in experiment [9] it was 0.221; in [10], -0.179. For the same compound, the z-score in [8] was 1.15 (inactive).

Take `CCCCC(O)C1C=CC2C(=O)N(C)C(=O)C2N1N1CCCCC1` (stereo not given): the composite z-score in [1] was found to be 0.515; in experiment [2], 0.314; in [3] it was 0.0311; in [4], 0.591; in [5], 1.56; in [6], 1.12. Also, the figures for the composite z-score in [7], in experiment [9] and in experiment [10] were 1.42, 1.3 and -0.0618, respectively. The z-score in experiment [8] was 0.733 (inactive).

Regarding `COC(=O)[C@@]1(Cc2ccc(OC)cc2)[C@H]2c3cc(C(=O)N4CCCC4)n(CCCNc4ncc(C(F)(F)F)cc4Cl)c3C[C@H]2CN1C(=O)c1ccccc1`, the composite z-score in experiment [1] worked out at 0.965; in [2], 0.103; in experiment [3] it was 0.578; in experiment [4], 0.583; in experiment [5], 1.7; in [6], 1.71. Besides, the composite z-score in experiment [7] amounted to 0.709; in experiment [9], 2.32; in experiment [10], 1.31. Besides, the z-score in experiment [8] is 2.95 (inactive).

In the case of `COC(=O)c1c(CC[C@@H](CO)NC(=O)NCCc2c[nH]c3ccccc23)oc(C(=O)Cc2ccccc2)c1C(=O)OC`, the composite z-score was -0.379 in [1]; 0.488 in experiment [2]; 0.0858 in experiment [3]; 0.203 in experiment [4]; 0.0378 in experiment [5]; -0.0379 in experiment [6]. The composite z-score is 0.939 in experiment [7], 0.224 in [9] and 0.0036 in experiment [10]. Moreover, the z-score in experiment [8] was 1.49 (inactive).

With `COCCOC(=O)N1C(=O)[C@@]2(c3cc(C#CC4(O)CCCCCC4)ccc31)[C@H](c1ccccc1OCCO)N1[C@H](c3ccccc3)[C@H](c3ccccc3)OC(=O)[C@H]1[C@@H]2C(=O)N1CCc2cc(OC)c(OC)cc2C1`, the composite z-score in [1] is -0.207; in experiment [2], 0.788; in [3], -0.0685; in experiment [4], 0.542; in experiment [5], 1.03; in experiment [6], 1.6. The composite z-score in experiment [7] came to 1.19; in experiment [9], 0.223; in [10], 0.177. The z-score in experiment [8] is -0.658 (inactive).

Consider `CC(C)Cc1ccc(CN2CC[C@@H](N)C2)cc1`, for which the composite z-score in [1] was -0.103; in experiment [2] it was -0.816; in [3], -0.219; in [4], -0.711; in experiment [5] it was -1.3; in [6] it was -0.505. The composite z-score in [7] is -1.11; in experiment [9] it was -0.635; in [10], -0.0193. Moreover, the z-score in experiment [8] is -0.132 (inactive).

Consider `COc1ccc(NN2C(C(O)c3ccc(N(C)C)cc3)C=CC3C(=O)N(C4CCCCC4)C(=O)C32)cc1` (stereo not given), for which the composite z-score in [1] was determined as 0.419; in experiment [2] it was 0.427; in experiment [3] it was 0.157; in [4], 1.01; in experiment [5], 1.53; in experiment [6] it was 1.05. The composite z-score in [7] was determined as 1.15; in experiment [9], 0.352; in [10], 0.284. In experiment [8], the z-score is 0.613 (inactive).

Turning to `CC1CC/C=C\[C@H]2OC34C=CCN(Cc5ccccc5)C(=O)[C@H]3N(C(C)CO)C(=O)[C@@H]4C2C(=O)O1` (stereo not given in full), the composite z-score in experiment [1] was -0.504; in experiment [2], -0.33; in experiment [3], -0.138; in [4], 0.0852; in experiment [5], -0.257; in [6] it was -0.771. Also, the figures for the composite z-score in experiment [7], in experiment [9] and in experiment [10] were 1.44, -0.021 and -0.0672, respectively. For the same compound, the z-score in experiment [8] was 0.251 (inactive).

Regarding `COc1ccc(C(O)C2C=CC3C(=O)N(C)C(=O)C3N2N(c2ccccc2)c2ccccc2)c2ccccc12` (stereo not given), the composite z-score in [1] was determined as 0.249; in experiment [2], 0.643; in experiment [3], 0.0346; in experiment [4], 0.412; in experiment [5], 0.295; in experiment [6] it was 0.85. Besides, the composite z-score in experiment [7] was found to be 0.894; in experiment [9] it was 0.284; in [10], 0.576. Also, the z-score in experiment [8] is -0.14 (inactive).

Regarding `CC(=O)NCCCC[C@@H]1NC(=O)[C@H]2C[C@@H](C(=O)O)[C@@H](c3ccc(O)cc3)N2C1=O`, the composite z-score in experiment [1] is -0.0025; in [2], 0.843; in experiment [3], -0.0135; in [4], 0.607; in experiment [5] it was 1.23; in [6], 1.1. For the same compound, the composite z-score in experiment [7] came out at 1.3; in experiment [9], 0.904; in [10], 0.213. In experiment [8], the z-score is -0.316 (inactive).

Consider `COC(=O)[C@@]1(Cc2ccccc2)[C@H]2c3cc(C(=O)N4CCCC4)n(Cc4c(CO)[nH]cc(C)c4=O)c3C[C@H]2CN1C(=O)c1ccccc1`, for which the composite z-score in experiment [1] was 1.13; in experiment [2], -0.0496; in [3], 0.2; in [4], 0.647; in experiment [5] it was 1.63; in experiment [6], 1.96. Also, the composite z-score in experiment [7] is 1.17; in experiment [9], 0.915; in experiment [10], -0.121. Moreover, the z-score in experiment [8] is 1.39 (inactive).

On to `C=CCC(OC(C)=O)[C@@H]1[C@@H](N(Cc2ccc(-c3cccc(C(F)(F)F)c3)o2)C(=O)Cc2ccc(OC)cc2)c2cc(OCCCO)ccc2N1C(=O)c1ccc2ccccc2c1` (stereo not given in full), for which the composite z-score is 0.0929 in [1]; -0.404 in experiment [2]; -0.043 in [3]; -0.608 in experiment [4]; -0.654 in [5]; 0.522 in [6]. The composite z-score in [7] is -0.125; in [9] it was 0.234; in experiment [10] it was -0.236. Moreover, the z-score in experiment [8] is 0.782 (inactive).

Turning to `O=C(CS)NCCCCCNC(=O)[C@@H]1C[C@@H]2C(=O)NCC(=O)N2[C@@H]1c1cccc(OCCO)c1`, the composite z-score in experiment [1] was 0.312; in experiment [2], 0.389; in [3] it was -0.12; in experiment [4], -0.161; in experiment [5], -0.067; in experiment [6] it was -0.515. Also, the composite z-score in experiment [7] is 1.1; in experiment [9] it was -0.188; in experiment [10] it was -0.166. Further, the z-score in [8] was -0.612 (inactive).
